PGC1a acetyl inh = lowers PGC1a acetylation signal in U2OS cells; hit rate 0.17% among 350,000; AlphaScreen anti-acetyl-lysine; with virally co-expressed GCN5 acetyltransferase; inhibition, % at 15.6 µM;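 active = every replicate shows inhibition of at least 40%; inconclusive = mean inhibition at least 40% but some replicate below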;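 also: 0% = neutral control wells and 100% = positive control wells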
CaV13 FRET inh = Primary screen for inhibitors of IQ motif and Ca2+-dependent inactivation inhibitor domain binding in CACNA1D, Förster resonance energy transfer in living cells, …; HEK cells, CFP/YFP FRET ICDI-IQ, plate reader, 10 min; percent FRET-ratio fall versus neutral wells; inhibition, % at 12.3 µM; hit rate 0.098% among 340,000;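 active = mean replicate inhibition of at least 30% and at least 1% of replicates passing that level; inconclusive = only one of the two criteria is met; inactive = neither criterion is met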;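 also: 0% = median of the neutral control wells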
INS-1E GSIS act = GLuc luminescence reporter in INS-1E cells, primary screen for activators of glucose-dependent secretion of insulin. activation, % at 16.6 µM. AID 743287. hit rate 0.61% among 370,000. INS-1E GLuc reporter insulin secretion, 2-3 h;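 active = lowest replicate activation of at least 40%, so every replicate reaches that level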;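 also: 0% = median of neutral control wells and 100% = median of IBMX positive control wells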
DENV2 CPE rescue = inhibitors of DENV2 cytopathic effect | DENV2-infected cells, cytopathic effect rescue, plate reader | CPE inhibition, % at 9.99 µM | hit rate 1.7% among 350,000 | AID 651640; in the data active = CPE inhibition above about 20%, passing the limit was not always enough; inconclusive = no clear call, values can overlap the other calls; tested in BHK-21 cells;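 also: 0% = median of neutral control wells and 100% = median of positive control wells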
Ecoli rRNA inh = selective bacterial rRNA inhibition in E. coli; GFP signal change (wild-type ribosome), % (no concentration beside the values); E. coli WT GFP vs humanized-ribosome RFP mutants, fluorescence, 24 h; stronger effect = lower value; DMSO median 0, no signal -100; hit rate 1.6% among 350,000; AID 720706;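 active = significant combined selectivity score with lowered wild-type GFP, culture density cut under 30%, mutant RFP and density less affected; inactive = any of these conditions unmet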
ERAP1 HTS inh = blocks human ERAP1 aminopeptidase activity; Q9NZ08; recombinant ERAP1, Leu-AMC fluorescence, 60 min; inhibition, % at 10.7 µM; hit rate 0.15% among 340,000;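 active = mean replicate inhibition of at least 30%, or all replicates individually reaching that 30% level; inactive = mean below 30% and not every replicate reaching it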;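 also: 0% = neutral control wells and 100% = L-leucinethiol positive control wells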
Target sequence (Q9NZ08 whole entry, looked up): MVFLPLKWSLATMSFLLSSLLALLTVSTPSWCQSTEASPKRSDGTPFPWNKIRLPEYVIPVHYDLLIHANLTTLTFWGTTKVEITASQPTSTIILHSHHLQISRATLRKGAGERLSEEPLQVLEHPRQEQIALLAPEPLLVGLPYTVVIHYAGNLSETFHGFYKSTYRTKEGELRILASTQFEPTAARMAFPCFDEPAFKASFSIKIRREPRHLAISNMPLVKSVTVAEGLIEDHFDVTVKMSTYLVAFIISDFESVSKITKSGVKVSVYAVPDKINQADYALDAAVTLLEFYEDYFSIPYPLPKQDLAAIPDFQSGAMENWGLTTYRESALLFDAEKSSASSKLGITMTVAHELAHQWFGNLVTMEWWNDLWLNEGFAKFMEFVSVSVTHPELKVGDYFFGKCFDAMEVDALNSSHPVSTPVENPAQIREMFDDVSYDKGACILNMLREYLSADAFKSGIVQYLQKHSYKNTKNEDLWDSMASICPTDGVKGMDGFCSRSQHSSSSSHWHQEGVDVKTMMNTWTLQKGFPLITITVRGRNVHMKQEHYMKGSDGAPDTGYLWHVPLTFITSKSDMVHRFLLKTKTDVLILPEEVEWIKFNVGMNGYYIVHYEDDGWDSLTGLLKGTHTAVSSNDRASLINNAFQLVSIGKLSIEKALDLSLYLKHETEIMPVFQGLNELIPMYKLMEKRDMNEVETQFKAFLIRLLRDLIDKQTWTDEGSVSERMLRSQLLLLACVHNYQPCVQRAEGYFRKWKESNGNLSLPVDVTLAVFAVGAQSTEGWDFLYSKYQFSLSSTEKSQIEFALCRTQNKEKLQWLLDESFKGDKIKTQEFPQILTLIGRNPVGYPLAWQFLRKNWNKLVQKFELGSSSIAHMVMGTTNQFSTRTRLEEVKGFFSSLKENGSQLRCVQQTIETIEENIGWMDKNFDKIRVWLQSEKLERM
* marks the source's active call; other numbers are inactive results; ? = inconclusive; . = not tested or not shown. This is a sample that favours compounds with a hit; in the whole collection about 3.2% have one here.

SMILES | PGC1a acetyl inh | CaV13 FRET inh | INS-1E GSIS act | DENV2 CPE rescue | Ecoli rRNA inh | ERAP1 HTS inh
CS/C(=N\S(=O)(=O)c1cccs1)Nc1ccc(F)c(Cl)c1 | -3 | . | -21 | 9 | -13 | 1
CC(O)CNC1c2ccccc2CC1O (stereo unspecified) | -10 | -5 | -1 | 63* | 13 | 1
CCOC(=O)c1oc2ccccc2c1NC(=O)c1ccco1 | . | -4 | 49* | 7 | 6 | -1
Cc1cc(C(=O)NCC(=O)OCC(=O)Nc2ccc(OC(F)F)cc2)ccc1[N+](=O)[O-] | 11 | -3 | -50 | 3 | -22* | -1
CC(=O)c1ccc(OC2(C)CCN(Cc3ccc4ccccc4c3)C2)cc1 (stereo unspecified) | -8 | -15 | -6 | 117* | -3 | 3
O=C(Cc1ccccn1)N[C@H]1CC[C@@H](CCn2cc(-c3cccnc3)nn2)O[C@@H]1CO | -2 | . | 4 | -7 | -1 | -6
CCCN1C[C@H](C)[C@H](OC)CN(C)C(=O)c2cc(NS(=O)(=O)c3cn(C)cn3)ccc2OC[C@@H]1C | 1 | . | 7 | 90* | 1 | -1
C[C@@H]1CCCCO[C@H](CN(C)Cc2ccccc2)[C@@H](C)CN([C@@H](C)CO)C(=O)c2cc(NC(=O)c3ccccc3)ccc2O1 | 2 | . | -26 | 54* | 0 | .
CCCNC(=O)N1CC2(C1)[C@H](c1ccccc1)[C@H](CO)N2C(=O)CC1CC1 | 0 | . | 15 | 23* | 1 | 2
C[C@H]1CN([C@@H](C)CO)C(=O)c2cc(NC(=O)Nc3ccc(F)cc3)ccc2O[C@H]1CN(C)C | -1 | . | -1 | -1 | 5 | -1
CN(C)CCCN(Cc1ccccc1)C(=S)Nc1ccc(F)c(Cl)c1 | 2 | -2 | -24 | 5 | -46* | 0
CC(=O)Nc1ccc(S(=O)(=O)Nc2cc(Cl)ccc2N2CCOCC2)cc1 | 10 | -2 | 1 | ? | -8 | 5
CC(C)C#Cc1ccc([C@@H]2[C@H](CO)N3CCCCN(CC4CC4)C[C@@H]23)cc1 | -8 | . | -30 | 22* | 2 | -3
Cc1cc(C)c2[nH]c(C(=O)Nc3ccc4c(c3)OCO4)cc2c1 | -17 | -4 | -10 | 24* | -19 | .
O=C(Cc1cccs1)NNC(=O)c1ccccc1Cl | . | -2 | 15 | 1 | 7 | -4
CC(C)NC(=O)N(C)C[C@H]1Oc2c(NC(=O)C3CC3)cccc2C(=O)N([C@H](C)CO)C[C@H]1C | 3 | . | 6 | 42* | 1 | -2
COCCNC(=O)C[C@H]1C[C@@H]2c3cc(NC(=O)Nc4ccccc4)ccc3O[C@@H]2[C@@H](CO)O1 | 8 | . | -4 | 7 | 1 | -1
O=C(NCCO)c1cc2c([nH]c3ccccc32)c(-c2ccccc2)n1 | -5 | -3 | -29 | 1 | -28* | 1
CCOC(=O)N1CCN(CC(=O)Nc2c(C(=O)OC)[nH]c3ccc(Cl)cc23)CC1 | 1 | . | . | . | . | .
CCC(C)C(CO)NCCCn1cnc(C(=O)Nc2ccc(C)c(C)c2)n1 (stereo unspecified) | 14 | -7 | -19 | 59* | 4 | .
CC(C)NC(=O)N1C[C@H]2[C@@H](c3ccccc31)[C@@H](CO)N2C(=O)c1ccccc1F | -3 | . | 6 | -13 | 0 | 1
O=C([C@@H]1[C@@H](CO)[C@@H]2Cn3c(ccc(C4=CCCCC4)c3=O)[C@H]1N2)N1CCCCC1 | . | . | -2 | 35* | 0 | 4
C[C@H](CO)N1C[C@H](C)[C@H](CN(C)C)OCCCC[C@H](C)Oc2ccc(NS(=O)(=O)c3cn(C)cn3)cc2C1=O | 2 | . | 18 | 6 | 5 | 0
CC(=O)N1[C@H](C(=O)N2CCCCC2)[C@@H](CO)[C@@H]2Cn3c(ccc(-c4ccccc4)c3=O)[C@@H]21 | . | . | 8 | 20* | 4 | -2
CC(C)[C@H]1CCc2cnnn2COC[C@@H](c2ccccc2)NC1=O | . | . | 15 | . | 5 | .
SMILES | PGC1a acetyl inh | CaV13 FRET inh | INS-1E GSIS act | DENV2 CPE rescue | Ecoli rRNA inh | ERAP1 HTS inh
CC(C)N1C(=O)N(c2cccc(Cl)c2)C(C)(O)CC1(C)C (stereo unspecified) | . | -14 | 64* | 0 | 8 | -5
O=C(NC[C@H]1N[C@H](CO)[C@@H]1c1ccc(C2=CCCCC2)cc1)c1ccc(F)cc1 | -28 | . | -7 | 44* | -61 | 3
Cc1ccccc1-n1cnnc1SCC(=O)Nc1cccnc1Cl | 1 | 2 | 11 | . | 3 | -2
COc1ccccc1-c1ccc2n(c1=O)C[C@@H]1[C@@H](CO)[C@H](C(=O)N(C)C)N(C(=O)c3cccnc3)[C@H]21 | . | . | 2 | -7 | 1 | 0
COc1ccc(S(=O)(=O)N(C)C[C@H]2OCCCC[C@H](C)Oc3ccc(NC(=O)NC(C)C)cc3C(=O)N([C@H](C)CO)C[C@@H]2C)cc1 | -2 | . | -21 | ? | -4 | -2
CCN1C(=NCC2CC2)N[C@@H](c2ccccc2)C(C(=O)OC)=C1C | 1 | -4 | 11 | -4 | 21 | 3
C[C@@H]1CN([C@H](C)CO)C(=O)c2cc(NC(=O)C3CC3)ccc2O[C@H]1CN(C)Cc1ccncc1 | -5 | . | 12 | 0 | 2 | -44
COc1ccc(S(=O)(=O)Nc2ccc3c(c2)C(=O)N([C@@H](C)CO)C[C@H](C)[C@H](CN(C)Cc2ccc4c(c2)OCO4)OCCCC[C@@H](C)O3)cc1 | 7 | . | -20 | -6 | 8 | 0
C=Cc1ccc(Cn2c(C)c(C(=O)NCc3cccc(C)c3)sc2=O)cc1 | . | 69* | -27 | 16 | -4 | .
Cc1ccc(OCc2ccc(C(=O)O)o2)c([N+](=O)[O-])c1 | 6 | -5 | . | 1 | -26* | -1
O=C(O)c1cccc(-c2ccc(/C=N/Nc3ccc([N+](=O)[O-])cc3)o2)c1 | 1 | -26 | -20 | 15 | -38* | 1
COc1ccc(C(=O)N=C2CCC(C#N)=C3c4cc(OC)c(OC)cc4CCN23)cc1 | . | -3 | 109* | . | . | .
C[C@@H]1CN([C@H](C)CO)C(=O)c2cc(NC(=O)Nc3ccc(C(F)(F)F)cc3)ccc2O[C@H]1CN(C)C(=O)Nc1ccc(C(F)(F)F)cc1 | -6 | . | 7 | 13 | 1 | -1
Cc1ccc(-c2cnc3c(c2)C(=O)N([C@H](C)CO)C[C@H](C)[C@H](CN(C)C(=O)Cc2ccccc2)O3)cc1 | -13 | . | -16 | 76* | -4 | 2
CCOC(=O)N1CCN(c2nc3ccccc3n3cnnc23)CC1 | -2 | -13 | 18 | -5 | -17* | .
COc1cccc(S(=O)(=O)Nc2ccc3c(c2)C(=O)N(C)[C@H]2CC[C@@H](CC(=O)O)O[C@H]2CO3)c1 | 5 | . | -5 | 16 | 1 | .

Assay outcomes (PubChem)
